# Source: PubChem (National Center for Advancing Translational Sciences (NCATS))
# NPSR antagonist: qHTS Assay for Antagonists of the Neuropeptide S Receptor: cAMP Signal Transduction. CHO-NPSR cells, cAMP TR-FRET, antagonist mode. Potency, µM (doses to about 38.3 µM), for inactives: at the highest dose activity change, negative = inhibition, usual class: inhibitors. actives 1% (n = 220,000). AID 1461, 2008; also: nearly all actives have a fitted effect of over 50% in size
# Target sequence (Q6W5P4 whole entry, looked up): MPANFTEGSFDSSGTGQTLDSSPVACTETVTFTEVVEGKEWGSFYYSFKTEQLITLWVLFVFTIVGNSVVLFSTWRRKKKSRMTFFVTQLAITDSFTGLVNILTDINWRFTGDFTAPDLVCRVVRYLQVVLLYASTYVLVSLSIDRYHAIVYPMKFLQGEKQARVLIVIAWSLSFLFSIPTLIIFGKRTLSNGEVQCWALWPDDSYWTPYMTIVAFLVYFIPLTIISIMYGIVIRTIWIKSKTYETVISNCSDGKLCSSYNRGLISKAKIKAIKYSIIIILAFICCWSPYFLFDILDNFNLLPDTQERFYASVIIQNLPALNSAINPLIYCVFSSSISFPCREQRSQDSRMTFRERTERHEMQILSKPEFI
# ERK EGF block: qHTS Assay for Inhibitors of the ERK Signaling Pathway using a Homogeneous Screening Assay; Stimulation with EGF; HEK293-V1b, EGF-stimulated phospho-ERK AlphaScreen; Potency, µM (highest dose often 11.5 µM), without a hit: top-dose activity change, negative = inhibition, most hits filed as inhibitors; actives 0.41% (n = 130,000); AID 1454, 2008;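 also: plate controls were stimulated vehicle wells for no effect and unstimulated vehicle basal for full effect; nearly all actives have a fitted effect of over 55% in size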
#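 Readout: AlphaScreen signal for phosphorylated ERK in lysed HEK293 cells stably expressing V1b. Stimulus 25 nM EGF, 5 min, following 30 min compound exposure. Data scaled to DMSO basal and full EGF activation.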
# IMPase Li inh: qHTS Assay for Identifying the Cell-Membrane Permeable IMPase Inhibitors: Potentiation with Lithium; actives 0.35% (n = 210,000); AID 1457, 2008; Potency, µM (titrated, usually from 59.4 µM), without a hit: at the highest dose activity, negative = IMPase inhibition, most hits filed as inhibitors; CHO-M1 cells, IP1 TR-FRET (IP-One), carbachol + lithium;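 also: IP1 builds up when IMPase is blocked and the TR-FRET signal falls; plate controls were basal vehicle for no effect and high inhibitor control for full effect; nearly all actives have a fitted effect of over 50% in size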
#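 Test compounds were applied to CHO-M1 cells previously cultured for 16–30 h at 2000 per well. A small lithium amount accompanied them; after 30 min at 37C, IP1 was quantified by TR-FRET.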
# The depositor's hits bear a star; ? = inconclusive; . = not tested or not shown; [ ] = another dose, or the depositor's remark. The sample as a whole holds a higher share of hits than the screen did. Calls follow the shape of the dose curve; as a rule, active = well fitted curve in the direction sought with a large enough effect; inconclusive = small, poorly fitted or top-dose-only effect, or another doubt; inactive = no such curve, though single readings can be large; an effect the other way counts as inactive or inconclusive. Unless noted, % is scaled to controls: 0 for no effect and ±100 for the full control effect; potency is read from the fitted curve at half-maximal effect.
SMILES,NPSR antagonist,ERK EGF block,IMPase Li inh
Cc1nc(Cl)c(Cl)n1CCOc1ccccc1,-14.1%,7.9%[57.5 µM],.
CCN(Cc1ccccc1)c1ccccc1,.,.,11.8%
Cc1cccc(Nc2ncnc3ccccc23)c1,4.9%[46.1 µM],.,16.2%[38.3 µM]
NCCC[C@@H](CC(=O)N[C@@H]1CCCC[C@H]1C(=O)N[C@H](CC(=O)N[C@@H](CCC(=O)O)CC(=O)O)Cc1c[nH]c2ccccc12)NC(=O)C[C@H](Cc1c[nH]c2ccccc12)NC(=O)[C@@H]1CNCC[C@H]1N,.,-21.9%,12.6%
Cc1c(Cl)c(-c2n[nH]c(=S)n2-c2ccc(F)cc2)nn1C,?,.,11.2µM*
O=c1[nH][nH]c(=S)n1-c1ccccc1C(F)(F)F,-4.7%,2.3%[57.5 µM],.
CCCCn1c(=S)[nH]c2c(oc3ccc(Cl)cc32)c1=O,-57.2%,1.2%,10µM*
CCCCCCCCCCCCCCCC(=O)O[C@H](CC(=O)O)C[N+](C)(C)C,.,2.1%,37.5%
CN(C)NC(=O)c1ccsc1NC(=O)c1ccc(S(=O)(=O)N2CCCC2)cc1,-17.7%,-1.9%[57.5 µM],.
CCn1c(SCC(=O)Nc2nc3c(s2)CCCC3)nnc1-c1ccccc1,-9.1%[46.1 µM],.,7.4%[38.3 µM]
Cc1nc(N2CCc3ccccc3C2)[nH]c(=O)c1Cc1ccccc1,-12.8%,17.7%,-9.2%
O=[N+]([O-])c1ccccc1/C=N\N1CCN(c2ccccc2)CC1,10.1%,22.4µM*,5.6%
Cn1c(=O)c2c(nc(C(=N)SCC(=O)O)n2C)n(C)c1=O,.,.,-5.7%
O=C1C(NS(=O)(=O)c2ccccc2)=C(N2CCN(c3ccc(F)cc3)CC2)C(=O)c2ccccc21,-40.1%,25.1µM*,.
O=C(/C=C/c1ccc2c(c1)OCO2)c1cccs1,.,10.2%,7.8%
NS(=O)(=O)c1ccc(CCNC(=O)c2cc(-c3ccccn3)nc3ccc(Br)cc23)cc1,10µM*,-6.3%[57.5 µM],11.2µM*
CC1=C(/C=N/Nc2ccc([N+](=O)[O-])cc2[N+](=O)[O-])C(C)(C)CCC1,-21.7%,14.1µM*,5.9%
CC(C)(C)NCC(O)COc1nsnc1N1CCOCC1 (stereo not drawn),7.4%[46.1 µM],7.5%,3.0%
Cc1cccc(-n2ncc3c(NCCN4CCOCC4)ncnc32)c1,?,0.6%[57.5 µM],10µM*
COc1ccc2nc(SCC(C)=O)c(C#N)cc2c1,-8.0%,-5.8%,14.4%
COc1cccc(C2C(C(=O)c3cc4ccccc4o3)=C(O)C(=O)N2c2cc(C)on2)c1OC (stereo not drawn),3.16µM*,.,11.2µM*
CCCCCCCCCCCCCCCC(=O)N[C@H](CN1CCOCC1)[C@H](O)c1ccccc1,.,-2.3%,7.4%
CNC(=O)[C@H]1O[C@@H](n2cnc3c(NCc4ccc(N)cc4)ncnc32)[C@H](O)[C@H]1O,0.9%[46.1 µM],10.5%,5.2%
CCN(CC)CCCNC1=C(Cl)C(=O)c2ccccc2C1=O,53.5%,-8.6%[57.5 µM],15.2%
C/C(N)=C(/C#N)C(=O)COC(=O)c1cccc(O)c1,-2.2%,28.2µM*,7.7%
SMILES,NPSR antagonist,ERK EGF block,IMPase Li inh
CCCCC(c1nnnn1C1CCCC1)N1CCN(C(=O)c2ccco2)CC1 (stereo not drawn),-17.7%[46.1 µM],.,19.7%[38.3 µM]
COc1ccccc1/C=C/C=N\N1CCN(Cc2ccccc2Cl)CC1,-27.2%,17.8µM*,10.2%
COc1cc(/C=N/NC(=Nc2ccc(C)cc2)c2nc3ccccc3s2)ccc1O,10µM*,.,11.9%[38.3 µM]
Oc1ccc(C=Nc2ccc(N3CCOCC3)cc2)c(O)c1,-17.9%[46.1 µM],.,24.2%[38.3 µM]
COc1cc(COCC(O)CN2CCN(CCN3C(=O)c4cccc5cccc(c45)C3=O)CC2)cc(OC)c1OC (stereo not drawn),11.5%,4.9%,4.9%
Cc1nc2ccc(S(=O)(=O)Nc3cccc(-c4nc5cccnc5s4)c3)cc2s1,-4.8%,25.1µM*,5.2%
Cc1ccc(NC(=O)CSc2nc3ccccc3c(=O)n2Cc2cccs2)cc1,-24.9%[46.1 µM],13.6%,12.6µM*
O=c1c2ccccc2oc2cc(O)c(C3COCC(CO)C(O)C(O)C3O)c(O)c12 (stereo not drawn),.,7.9%,1.6%
CCn1c(SCC(=O)Nc2ccc(NC(=O)c3ccco3)c(OC)c2)nc2ccccc2c1=O,18.0%[46.1 µM],.,12.6µM*
COc1cc(C2C(C(=O)c3ccc(C)o3)=C(O)C(=O)N2c2cc(C)on2)ccc1O (stereo not drawn),-8.0%[46.1 µM],.,-22.2%[38.3 µM]
NC(=O)c1ncn(C2OC(CO)C(O)C2O)n1 (stereo not drawn),.,25.5%,-7.4%
[O][C@H]1[C@@H](O)[C@@H](CO)O[C@@H](O[C@@H]2[C@@H]3OC[C@H]2O[C@H](O[C@@H]2[C@@H](O)[C@H](C[C@@H]4[C@@H]5OC[C@H]4O[CH][C@@H]5O)O[C@H](CO)[C@@H]2OS(=O)(=O)O)[C@@H]3OS(=O)(=O)O)[C@@H]1O,.,.,-3.7%
CN(C)/N=N\c1nc[nH]c1C(N)=O,.,3.2%[25.7 µM],-0.8%
CC(C)CC(NC(=O)c1ccc(Cl)cc1)C(=O)OCC(=O)c1ccc2c(c1)NC(=O)CO2 (stereo not drawn),10µM*,.,45.6%[38.3 µM]
Cc1nc2ccc(S(=O)(=O)Nc3ccc(-c4nc5cccnc5s4)cc3)cc2s1,-24.8%,-11.2%,3.7%
NC(N)=[N+]1CCc2ccccc2C1,-15.9%[46.1 µM],-10.1%,-2.8%
